The source of these data is PubChem BioAssay.

Activity calls are given as the source filed them.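 The calls were made as follows, unless noted: active = inhibition at or above 50% at 10 µM; inactive = inhibition below 50%.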

The nature of assay [1]: inhibitors of TNFa-induced NFkB p65 translocation, primary screen, imaging, HUVEC, MLSMR starter and 10KST1 sets (AID 438;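 active = inhibition above 20% together with a positive visual image hit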;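 also: compound added about 3h40 before a 20 min TNFalpha stimulation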;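 as to inhibition: signal is the nuclear over cytoplasmic p65 intensity ratio per well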). As to conditions: HUVEC TNFa-induced p65 nuclear translocation; cell count: measured here: nuclei count (cytotoxicity indicator), at 2.08 µM; inhibition: at 2 µM, stronger effect = higher value, 0% TNFa-plus-vehicle, 100% no-TNFa wells.
A short description of assay [2]: reduction of polyQ htt aggregates in cells – imaging, exon1htt(103Q)mCFP cells, high-content imaging, primary screen (AID 483;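 active = visual image review flags a hit and inhibition of aggregation exceeds 20%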;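 also: compound exposure lasted 3 days before fixation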;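 as to nuclei count: percent of the per-plate median nuclei count of sample wells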). As to conditions: exon1htt(103Q)mCFP cell line, aggregate imaging, at 2 µM; inhibition of aggregation: stronger effect = higher value; nuclei count: measured here: cell count, toxicity.
The nature of assay [3]: endothelial E-selectin expression blockers – imaging, HUVEC, immunofluorescence, MLSMR starter and 10KST1 sets, primary screen (AID 487;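 active = visually confirmed hit in the image check and inhibition above 20%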;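 as to inhibition: signal is fraction of cell area covered by stained E-selectin grains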;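 as to nuclei count: 100% = median nuclei count of all wells on the same plate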). The following applies: HUVEC TNFalpha-induced E-selectin immunofluorescence imaging, at 2 µM; inhibition: stronger effect = higher value; nuclei count: measured here: cell number, toxicity.
Assay [4] has as its target Voltage-gated potassium channel subunit beta-2 (Rattus norvegicus) (UniProt P62483). Description: inhibitors of rat Kvbeta2 reductase activity – biochemical, NADPH fluorescence, primary screen (AID 622;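 active = fluorescence slope higher than the sample average by over 3 SD, cut at about -0.22 in these data, passing the limit was not always enough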;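 also: slope of raw intensity against log time taken from 70 to 1610 s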). The following applies: recombinant KvBeta, 4-cyanobenzaldehyde reduction, at 10 µM, stronger effect = higher value.
For assay [5] the target is unchanged. The experiment in a line: enhancers of rat Kvbeta2 NADPH turnover – biochemical, NADPH fluorescence, primary screen (AID 623;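 active = NADPH fluorescence slope more negative than the mean of all samples by about 3 SD, 99.7% confidence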;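 also: fluorescence intensity change per second fitted from 20 to 320 s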). The following applies: Recombinant KvBeta, NADPH fluorescence decrease slope, 10 min; at 10 µM; stronger effect = lower value.
In assay [6] the target is Alpha-2C adrenergic receptor (Homo sapiens) (UniProt P18825). Description: compounds altering alpha2C-coupled GIRK flux – cell-based, HEK293 alpha2C/GIRK1/2, thallium flux, primary screen (AID 624;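 active = fluorescence slope after compound addition differing from the mean of all screened samples at 99.7% confidence, in either direction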;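 also: slope of fluorescence ratio to pre-addition baseline per second over 15 to 24 s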). The following applies: thallium flux BTC fluorescence, at 10 µM, actives lie on both sides.
Assay [7] in a line: blockers of RIG-like receptor reporter activation – cell-based, Sendai virus stimulus, luciferase, 10K MLSCN set, TLR/RLR signaling modifier project, primary screen (AID 602276).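 Also: firefly luciferase from ISG56 promoter only with Renilla not read in this screen; 0% = Sendai virus plus DMSO and 100% = medium plus DMSO without virus.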 As to conditions: HEK293 RL24 IRF3 luciferase reporter, at 10 µM, stronger effect = higher value. (In a reporter assay the amount or activity of a reporter protein is the signal.)
Assay [8] can be described thus: TLR3 IRF3 reporter activation blockers – cell-based, poly I:C stimulus, luciferase, 10K MLSCN set, primary screen (AID 602277;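 active = inhibition of the reporter signal at or above 50%; inactive = inhibition below 50%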). As to conditions: HEK293-TLR3 RL24 IRF3 luciferase reporter, at 10 µM, stronger effect = higher value.

Chain of Voltage-gated potassium channel subunit beta-2 (Rattus norvegicus) (P62483 whole entry, looked up): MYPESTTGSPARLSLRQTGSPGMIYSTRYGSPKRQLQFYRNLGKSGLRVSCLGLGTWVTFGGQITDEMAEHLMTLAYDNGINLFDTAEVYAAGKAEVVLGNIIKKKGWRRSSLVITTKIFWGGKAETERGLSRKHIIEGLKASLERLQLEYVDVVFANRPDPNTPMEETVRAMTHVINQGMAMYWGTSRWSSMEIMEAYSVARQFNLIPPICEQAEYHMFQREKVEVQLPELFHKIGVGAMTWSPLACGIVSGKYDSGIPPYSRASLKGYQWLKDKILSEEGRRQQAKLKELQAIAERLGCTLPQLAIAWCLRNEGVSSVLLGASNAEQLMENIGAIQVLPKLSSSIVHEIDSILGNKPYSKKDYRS
Chain of Alpha-2C adrenergic receptor (Homo sapiens) (P18825 whole entry, looked up): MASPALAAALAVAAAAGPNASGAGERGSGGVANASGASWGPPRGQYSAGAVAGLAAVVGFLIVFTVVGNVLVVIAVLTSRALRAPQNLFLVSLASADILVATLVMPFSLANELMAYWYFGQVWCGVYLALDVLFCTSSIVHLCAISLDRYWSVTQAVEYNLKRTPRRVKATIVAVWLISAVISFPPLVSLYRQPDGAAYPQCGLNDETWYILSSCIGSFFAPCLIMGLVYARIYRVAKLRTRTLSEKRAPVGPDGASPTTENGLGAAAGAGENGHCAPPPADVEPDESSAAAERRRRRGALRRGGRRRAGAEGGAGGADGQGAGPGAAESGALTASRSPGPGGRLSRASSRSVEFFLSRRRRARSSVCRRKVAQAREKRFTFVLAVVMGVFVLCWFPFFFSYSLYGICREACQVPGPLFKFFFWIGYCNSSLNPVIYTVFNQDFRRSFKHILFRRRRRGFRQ

With `CC1=C(C(=O)N2CCCCC2)C(c2cccs2)C2=C(CCCC2=O)N1` (centres undefined), the cell count in assay [1] stood at 332. Besides, the inhibition (as a rule, the relative decrease from the control value, in per cent) in assay [1] is -3.9% (inactive); in assay [3] it was -31.6% (inactive); in assay [7] it was 7.2% (inactive); in assay [8], 6.53% (inactive). For the same compound, in assay [2], the inhibition of aggregation was 8.9% (inactive). Moreover, the nuclei count in assay [2] was 95.9%; in assay [3], 92.4%. The fluorescence slope in assay [4] is -0.29 (inactive). In addition, the NADPH fluorescence slope in assay [5] is -3.5e-05 (inactive). Moreover, the slope in assay [6] is 0.0061 (inactive).
Take `CCOC(=O)C1=C(CS(=O)(=O)c2ccc(F)c(C)c2)NC(=O)NC1c1ccc(O)c(O)c1` (centres undefined): the cell count in assay [1] came to 619. The inhibition in assay [1] is -0.8% (inactive); in assay [3], -35.7% (inactive); in assay [7], -1.61% (inactive); in assay [8], 5.18% (inactive). The inhibition of aggregation in assay [2] was 8.1% (inactive). Further, the nuclei count in assay [2] turned out to be 112%; in assay [3], 116%. Also, in assay [4], the fluorescence slope is -0.576 (inactive). Moreover, in assay [5], the NADPH fluorescence slope is -2.4e-05 (inactive). The slope in assay [6] is 0.00703 (inactive).
On to `CCC(C)(C)n1nnnc1C(c1cc2cc(OC)ccc2[nH]c1=O)N1CCc2ccccc21` (centres undefined), for which the cell count in assay [1] was found to be 411. For the same compound, the inhibition in assay [1] was -18.4% (inactive); in assay [3], -14.8% (inactive); in assay [7], 14.9% (inactive); in assay [8] it was 29.5% (inactive). Besides, the inhibition of aggregation in assay [2] was 9.8% (inactive). Besides, the nuclei count in assay [2] was 100%; in assay [3], 116%. In assay [4], the fluorescence slope was -0.592 (inactive). The NADPH fluorescence slope in assay [5] was -4.5e-05 (inactive). Further, the slope in assay [6] is 0.0033 (inactive).
Turning to `COc1cccc(-c2nc3n(n2)C(c2ccccc2Cl)C(C(N)=O)=C(C)N3)c1` (centres undefined), the cell count in assay [1] came out at 595. For the same compound, the inhibition was -0.8% (inactive) in assay [1], -26.6% (inactive) in assay [3], 12.1% (inactive) in assay [7] and 38.1% (inactive) in assay [8]. Also, the inhibition of aggregation in assay [2] was -7.2% (inactive). Further, the nuclei count in assay [2] came to 114%; in assay [3], 103%. In addition, the fluorescence slope in assay [4] is -0.393 (inactive). The NADPH fluorescence slope in assay [5] is 1.7e-05 (inactive). Further, the slope in assay [6] is 0.00613 (inactive).
Take `COC(=O)CN(c1ccc(C)c(Cl)c1)S(C)(=O)=O`: the cell count in assay [1] came out at 322. Moreover, the inhibition in assay [1] was 4% (inactive); in assay [3], 13.8% (inactive); in assay [7] it was 13.7% (inactive); in assay [8], 19.8% (inactive). Moreover, the inhibition of aggregation in assay [2] was -11.9% (inactive). Also, the nuclei count in assay [2] was 117%; in assay [3] it was 110%. The fluorescence slope in assay [4] is -0.506 (inactive). Further, the NADPH fluorescence slope in assay [5] was -4.6e-05 (inactive). The slope in assay [6] was 0.00698 (inactive).
`CC1CCN(c2nc3c(c(=O)n(C)c(=O)n3C)n2Cc2ccccc2)CC1`: the cell count in assay [1] stood at 666. Also, the inhibition is -3.5% (inactive) in assay [1], -81.5% (inactive) in assay [3], 12.3% (inactive) in assay [7] and 15.2% (inactive) in assay [8]. In addition, the inhibition of aggregation in assay [2] is -14.9% (inactive). Also, the nuclei count in assay [2] turned out to be 83.4%; in assay [3], 139%. For the same compound, in assay [4], the fluorescence slope is -0.39 (inactive). Also, the NADPH fluorescence slope in assay [5] is -6.1e-06 (inactive). For the same compound, the slope in assay [6] is 0.00388 (inactive).
In the case of `CC(=O)N(C(C)=O)c1ncc2c([nH]c3ccccc32)c1C#N`, the cell count in assay [1] was determined as 320. The inhibition was 2.1% (inactive) in assay [1], 0.9% (inactive) in assay [3], 11.7% (inactive) in assay [7] and 15.6% (inactive) in assay [8]. Further, the inhibition of aggregation in assay [2] was -79% (inactive). Besides, the nuclei count came to 2.8% in assay [2] and 117% in assay [3]. In addition, the fluorescence slope in assay [4] was -0.406 (inactive). Besides, the NADPH fluorescence slope in assay [5] is -2.2e-05 (inactive). Also, the slope in assay [6] is 0.00457 (inactive).
On to `COc1ccc(-c2nnc(SCC(=O)Nc3ccc(Cl)cc3)n2C)cc1`, for which the cell count in assay [1] was 327. Also, the inhibition was -5.5% (inactive) in assay [1], -77.8% (inactive) in assay [3], -16% (inactive) in assay [7] and -1.71% (inactive) in assay [8]. Also, the inhibition of aggregation in assay [2] was -26.9% (inactive). Further, the nuclei count is 139% in assay [2] and 122% in assay [3]. For the same compound, the fluorescence slope in assay [4] is -0.462 (inactive). The NADPH fluorescence slope in assay [5] was 3.4e-05 (inactive). Also, the slope in assay [6] was 0.00817 (inactive).
Consider `O=S(=O)(Nc1nc2ccccc2nc1NCc1ccco1)c1cccs1`, for which the cell count in assay [1] came out at 448. Moreover, the inhibition was -6.2% (inactive) in assay [1], -73.9% (inactive) in assay [3], 14.7% (inactive) in assay [7] and 14.6% (inactive) in assay [8]. In assay [2], the inhibition of aggregation was -18.2% (inactive). Further, the nuclei count in assay [2] amounted to 105%; in assay [3], 120%. Besides, the fluorescence slope in assay [4] was -0.298 (inactive). For the same compound, the NADPH fluorescence slope in assay [5] was -6.8e-05 (inactive). Moreover, the slope in assay [6] is 0.00495 (inactive).
For `CCCCn1nnc(NC(=O)c2cc3ccccc3o2)n1`, in assay [1], the cell count was found to be 615. The inhibition in assay [1] was 2.2% (inactive); in assay [3], -13.4% (inactive); in assay [7], -19% (inactive); in assay [8], -27.4% (inactive). In addition, the inhibition of aggregation in assay [2] was 3.5% (inactive). Also, the nuclei count in assay [2] stood at 106%; in assay [3], 90.8%. In addition, the fluorescence slope in assay [4] was -0.468 (inactive). Also, the NADPH fluorescence slope in assay [5] is 1.2e-05 (inactive). For the same compound, the slope in assay [6] was 0.00257 (inactive).
Regarding `O=C(NC1CCN(Cc2nnnn2CCc2ccccc2)CC1)c1ccccc1F`, in assay [1], the cell count came to 744. For the same compound, the inhibition in assay [1] was 0% (inactive); in assay [3], -44.2% (inactive); in assay [7], 11.5% (inactive); in assay [8], 27.2% (inactive). The inhibition of aggregation in assay [2] was -8.8% (inactive). Further, the nuclei count in assay [2] is 99.7%; in assay [3], 116%. For the same compound, the fluorescence slope in assay [4] is -0.295 (inactive). Besides, the NADPH fluorescence slope in assay [5] is -3.3e-06 (inactive). The slope in assay [6] was 0.00487 (inactive).
With `COc1ccc(CCNc2oc(COc3ccc(F)cc3)nc2C#N)cc1`, the cell count in assay [1] came out at 407. For the same compound, the inhibition in assay [1] is -9.8% (inactive); in assay [3], 17% (inactive); in assay [7], 15.6% (inactive); in assay [8] it was 23.5% (inactive). The inhibition of aggregation in assay [2] was 8.7% (inactive). Also, the nuclei count is 88.8% in assay [2] and 74.8% in assay [3]. In addition, in assay [4], the fluorescence slope is -0.608 (inactive). In addition, the NADPH fluorescence slope in assay [5] was -3.3e-06 (inactive). In assay [6], the slope is 0.00681 (inactive).
As to `OCc1cn(-c2ccccc2)nc1-c1ccc2c(c1)OCCO2`, the cell count in assay [1] was determined as 438. For the same compound, the inhibition in assay [1] was 4.2% (inactive); in assay [3] it was -84% (inactive); in assay [7], -51.8% (inactive); in assay [8], -135% (inactive). In addition, the inhibition of aggregation in assay [2] was -10.7% (inactive). In addition, the figures for the nuclei count in assay [2] and in assay [3] were 99.4% and 112%, respectively. Besides, the fluorescence slope in assay [4] was -0.532 (inactive). In assay [5], the NADPH fluorescence slope is -4.4e-05 (inactive). Besides, the slope in assay [6] was 0.00702 (inactive).
`O=C(Nc1cccnc1)c1ccc2c(c1)OCO2`: in assay [1], the cell count was 696. Moreover, the inhibition in assay [1] was -16.9% (inactive); in assay [3] it was -9.7% (inactive); in assay [7], -19.3% (inactive); in assay [8], -49.8% (inactive). The inhibition of aggregation in assay [2] was 19.5% (inactive). Further, the nuclei count was 80.6% in assay [2] and 110% in assay [3]. Also, in assay [4], the fluorescence slope is -0.515 (inactive). Also, the NADPH fluorescence slope in assay [5] is -3.5e-05 (inactive). Besides, the slope in assay [6] was 0.00618 (inactive).
